Structures are written as SMILES. Activity calls are given as the source filed them. Rule for the calls: active = hit-call score of the fitted dose curve at least 0.9, where 1 is the maximum; inactive = score below 0.9.

Read-out in this assay: Forkhead box O1 (FOXO1), FOXO1 (gene 2308)
The assay can be described thus: LTEA_HepaRG_FOXO1: Life Technologies and Expression Analysis (LTEA) Assay for Forkhead box O1 (FOXO1) using HepaRG (AID 2283456). The settings on record: mRNA level, 48 h; actives raise or lower the signal. The procedure:
LTEA_HepaRG is a cell based, multiplexed-readout assay that uses HepaRG, a human liver cell line, with measurements taken at 48 hours after chemical dosing on a 96-well plate.LTEA_HepaRG_FOXO1 is one of 102 assay component(s) measured in the LTEA HepaRG cell culture assay. It is a marker of Cell proliferation, survival, death.Data from the assay component LTEA_HepaRG_FOXO1 was analyzed into 1 endpoint. This assay endpoint, LTEA_HepaRG_FOXO1, was analyzed with bidirectional fitting relative to DMSO as the negative control and baseline of activity. Using a type of inducible reporter, measures of mRNA induction for gain or loss-of-signal activity can be used to understand regulation of transcription factor activity. To generalize the intended target to other relatable targets, this assay endpoint is annotated to the dna binding intended target family, where the subfamily is forkhead box protein.
A total of 1060 chemcials from the ToxCast library were tested in eight-point concentration-response experiments. Cell culture and cytotoxicity assays were conducted at Thermo Fisher Scientific's Custom Services facility (Madison, WI). A single lot of human HepaRG cells (Thermo Fisher Scientific, Frederick, MD) was used for the cell culture experiments. 96-well format collagen type I coated plates of human HepaRG cells were prepared using established methods. Briefly, cryopreserved HepaRG cells were thawed, plated at a density of approximately 100,000 cells/well in HepaRG Thaw, Plate, and General Purpose media (HPRG770, Thermo Fisher Scientific), and incubated for 48 hours. 0.5% DMSO was selected as vehicle control to balance the requisite need of DMSO in HepaRG cultures to maintain differentiation (for example, baseline metabolism, proportions of hepatocytes vs. cholangiocytes), while enabling further hepatic receptor pathway activation (for example, PXR and CAR) in response to chemical exposure. 48 hours after plating, the culture medium was replaced with HepaRG Serum-Free Incudtion Media. Cells were exposed to each test chemical in duplicate and maintained in CO2 incubators for another 48 hours. Chemical plates were thawed to room temperature and 200x concentrations of treatment groups were prepared. 8-point conentration-reponse curves were made with the highest exposure at 100 uM, followed by half-log dilutions, all in 0.5% DMSO. Each test plate contained variouse controls, induction positive controls (1mM phenobarbital), cytotoxicity positive controls ([…] aflatoxin B1), vehicle controls (0.5% DMSO), and total lysis controls (0.5% DMSO). Cell morphology images were taken using an Essen IncuCyte FLR automated microscope, with six 96-well plates imaged in about 24 minutes. Images were captured and exported and JPEG files. Spent culture media was transfered to black-well plates for the LDH assay, and remaining media was sorted at -80 C for later use. Cells were treated with RLT buffer and frozen until shipped for gene expression analysis. Total RNA was isolated from the cell suspension in 75 uL of Buffer RLT (Qiagen, Germantown, MD 20874) by Quintiles/Expression Analysis (Durham, NC) using a custom isolation procedure. Total RNA from each plate well was transferred to a preamplification plate. Fluidigm's 96.96 Dynamic ArrayTM (Fluidigm, Amsterdam, the Netherlands) technology was used for gene expression analyses by quantitative reverse transcription polymerase chain reaction (qRT-PCR, performed by Quintiles/Expression Analysis, Durham, NC)89. Standard TaqManTM Assays (Applied Biosystems/ThermoFisher Scientific, Foster City, CA) were used to assess the expression of 93 genes selected based on their selectivity and sensitivity to important hepatic receptors known to be modulated by environmental chemicals; importance in human hepatocyte functionality; and hepatotoxicity. […]
Turning to `N#Cc1c[nH]cc1-c1cccc2c1OC(F)(F)O2`, the result was inactive.

As for `CS(=O)(=O)c1ccc(C(=O)C2C(=O)CCCC2=O)c([N+](=O)[O-])c1`, the result was inactive.

Consider `COc1ccc(-c2ccccc2)cc1NNC(=O)OC(C)C`, for which the call was inactive.

As to `CCOc1nc(C(Cl)(Cl)Cl)ns1`, the AC50 was 1 µM (active).

In the case of `CSC(=O)c1c(C(F)F)nc(C(F)(F)F)c(C(=O)SC)c1CC(C)C`, the molecule was called inactive.

In the case of `CCCCC(C#N)(Cn1cncn1)c1ccc(Cl)cc1` (stereo not given), the result was inactive.

For the molecule `CC(C)NC(=O)N1CC(=O)N(c2cc(Cl)cc(Cl)c2)C1=O`, the outcome was inactive.

On to `COc1cc(OC)nc(NC(=O)NS(=O)(=O)c2ncccc2OCC(F)(F)F)n1`, for which the molecule was classed as inactive.

As to `CO/N=C(/C1=NOCCO1)c1ccccc1Oc1ncnc(Oc2ccccc2Cl)c1F`, the AC50 is 10 µM (active).

In the case of `Clc1cccc(C(Cl)(Cl)Cl)n1`, the call was inactive.

On to `Nc1cnn(-c2ccccc2)c(=O)c1Cl`, for which the result was inactive.

Regarding `CCCN(CC)CC1COC2(CCC(C(C)(C)C)CC2)O1` (stereo not given), the result was inactive.

Regarding `O=P(O)(O)CCCl`, the outcome was inactive.

For the molecule `Nc1c(Cl)c(F)nc(OCC(=O)O)c1Cl`, the molecule was called inactive.

On to `CCN(CC)c1nc(C)cc(OP(=S)(OC)OC)n1`, for which the call was inactive.

For `COC(=O)c1c(C(F)F)nc(C(F)(F)F)c(C2=NCCS2)c1CC(C)C`, the molecule was classed as inactive.

Take `CC(C)N1C(=O)c2ccccc2NS1(=O)=O`: the result was inactive.

Take `CS(=O)(=O)c1cc(C(F)(F)F)ccc1C(=O)c1cnoc1C1CC1`: the molecule was called inactive.

With `COCc1cnc(C2=NC(C)(C(C)C)C(=O)N2)c(C(=O)O)c1` (stereo not given), the outcome was inactive.

`CCOc1nc(F)cc2nc(S(=O)(=O)Nc3c(Cl)cccc3Cl)nn12`: the outcome was inactive.

`CCSC(=O)N1CCCCCC1`: the molecule was classed as inactive.

In the case of `COP(=O)(OC)O/C(C)=C/C(=O)N(C)C`, the molecule was classed as inactive.

Consider `Cc1cc(C)nc(Nc2ccccc2)n1`, for which the molecule was classed as inactive.

As for `COC(=O)NS(=O)(=O)c1ccc(N)cc1`, the result was inactive.

In the case of `Clc1nc(Cl)nc(Nc2ccccc2Cl)n1`, the result was inactive.

With `COC(=O)NC(=S)Nc1ccccc1NC(=S)NC(=O)OC`, the call was inactive.

In the case of `CNC(=O)Oc1cccc2ccccc12`, the molecule was called inactive.

As to `CC(C)Oc1cccc(NC(=O)c2ccccc2C(F)(F)F)c1`, the molecule was classed as inactive.

With `COCC(=O)N(c1c(C)cccc1C)C(C)C(=O)OC` (stereo not given), the molecule was classed as inactive.

For `CCN(CC)C(=O)C(C)Oc1cccc2ccccc12` (stereo not given), the molecule was classed as inactive.

As for `CCOP(=S)(OCC)Oc1nc(Cl)n(C(C)C)n1`, the molecule was classed as inactive.

Take `CCOc1cc(C(C)(C)C)ccc1C1COC(c2c(F)cccc2F)=N1` (stereo not given): the molecule was classed as inactive.

As for `Cc1c(COC(=O)[C@@H]2[C@H](/C=C(\Cl)C(F)(F)F)C2(C)C)cccc1-c1ccccc1`, the call was inactive.

`Nc1c(Cl)c(Cl)nc(C(=O)O)c1Cl`: the result was inactive.

As for `CCCC(=NOCC)C1=C(O)CC(CC(C)SCC)CC1=O` (stereo not given), the result was inactive.

For `N#Cc1c(Cl)cccc1Cl`, the molecule was called inactive.

Take `CCCCC(O)(Cn1cncn1)c1ccc(Cl)cc1Cl` (stereo not given): the AC50 was 80.2 µM (active).

Take `Cc1nc(N(C)C)nc(OC(=O)N(C)C)c1C`: the result was inactive.

For `CNC(=O)N(C)c1nnc(C(C)(C)C)s1`, the molecule was classed as inactive.

As to `CCC(C)n1c(=O)[nH]c(C)c(Br)c1=O` (stereo not given), the outcome was inactive.

These data come from PubChem BioAssay (EPA / NIEHS).
